Laboratory results taken from PubChem BioAssay (Tox21).
Inconclusive results are not listed. Active and inactive are the calls of the source. The call rests on the fitted dose curve; in most records, active means well fitted curve in the direction sought with a large enough effect in the repeat runs; inconclusive means weak or mixed curves; inactive means no such curve, though single readings can be large; an effect the other way counts as inactive or inconclusive.

Legend:
[1] = A CellTox Green Cytotoxicity Assay to monitor cytotoxicity in HEK293 cells - 40 hour (AID 1224871); further: nearly all actives have a fitted effect of over 45% in size
How it was run: (§1)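 Seeding of HEK293 cells together with cytotoxicity dye preceded a 5 h incubation at 37 C/5% CO2. Test compounds in DMSO were then added and fluorescence monitored across 40 h.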

[2] = qHTS RealTime-Glo MT Cell Viability Assay in HEK293 cells - 16 hour (AID 1224872); further: top concentration of the series differs between compounds; nearly all actives have a fitted effect of over 50% in size
How it was run: (§2)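 Homogeneous bioluminescent viability format in HEK293 cells (600 cells/well). Following 5 h at 37 C/5% CO2, 23 nL compound was pintooled; the signal was measured repeatedly during 40 h incubation.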

[3] = qHTS RealTime-Glo MT Cell Viability Assay in HepG2 cells - 8 hour (AID 1224873); further: nearly all actives have a fitted effect of over 55% in size
How it was run: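 Real-time viability: cells seeded at 600 per well together with NanoLuc and cell-permeant prosubstrate, compounds added after 5 h incubation. Luminescence tracked at 0, 8, 16, 24, 32 and 40 h of exposure.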

[4] = qHTS RealTime-Glo MT Cell Viability Assay in HEK293 cells - 40 hour (AID 1224874); conditions: RealTime-Glo luminescence; max response: stronger effect = lower value; further: nearly all actives have a fitted effect of over 50% in size
How it was run: (§3)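 Tox21 screen in HEK293 using RealTime-Glo MT chemistry, with cells and reagent co-dispensed. Luminescence proportional to viable cell number was captured at intervals during 40 h compound exposure at 37 C.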

[5] = A CellTox Green Cytotoxicity Assay to monitor cytotoxicity in HEK293 cells - 24 hour (AID 1224875); further: series mostly up to about 77 µM; nearly all actives have a fitted effect of over 45% in size
How it was run: as §1

[6] = A CellTox Green Cytotoxicity Assay to monitor cytotoxicity in HepG2 cells - 16 hour (AID 1224876); further: nearly all actives have a fitted effect of over 45% in size
How it was run: (§4)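 Nonlytic assay: viable cells exclude the dye, so fluorescence scales with cell death. HepG2 at 600 cells/well, compounds added after 5 h, signal read across 40 h.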

[7] = qHTS RealTime-Glo MT Cell Viability Assay in HepG2 cells - 32 hour (AID 1224877); further: nearly all actives have a fitted effect of over 55% in size
How it was run: (§5)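 Cell number in HepG2 cultures estimated from NanoLuc luminescence generated by metabolic reduction of a prosubstrate by living cells. The homogeneous, nonlytic format allowed repeated reads at 0, 8, 16, 24, 32 and 40 h of compound exposure.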

[8] = A CellTox Green Cytotoxicity Assay to monitor cytotoxicity in HepG2 cells - 24 hour (AID 1224878); further: nearly all actives have a fitted effect of over 45% in size; further: potency means the concentration at half of the fitted maximal effect
How it was run: as §4

[9] = A CellTox Green Cytotoxicity Assay to monitor cytotoxicity in HepG2 cells - 40 hour (AID 1224879); further: nearly all actives have a fitted effect of over 40% in size; further: potency means the concentration at half of the fitted maximal effect
How it was run: as §4

[10] = qHTS RealTime-Glo MT Cell Viability Assay in HEK293 cells - 0 hour (AID 1224880)
How it was run: as §3

[11] = A CellTox Green Cytotoxicity Assay to monitor cytotoxicity in HEK293 cells - 32 hour (AID 1224881); further: nearly all actives have a fitted effect of over 40% in size
How it was run: as §1

[12] = A CellTox Green Cytotoxicity Assay to monitor cytotoxicity in HepG2 cells - 0 hour (AID 1224882); further: nearly all actives have a fitted effect of over 35% in size
How it was run: as §4

[13] = A CellTox Green Cytotoxicity Assay to monitor cytotoxicity in HepG2 cells - 32 hour (AID 1224883); further: nearly all actives have a fitted effect of over 50% in size; further: potency means the concentration at half of the fitted maximal effect
How it was run: as §4

[14] = A CellTox Green Cytotoxicity Assay to monitor cytotoxicity in HEK293 cells - 8 hour (AID 1224884); further: nearly all actives have a fitted effect of over 35% in size
How it was run: as §1

[15] = qHTS RealTime-Glo MT Cell Viability Assay in HepG2 cells - 16 hour (AID 1224885); further: nearly all actives have a fitted effect of over 50% in size
How it was run: as §5

[16] = qHTS RealTime-Glo MT Cell Viability Assay in HEK293 cells - 24 hour (AID 1224886)
How it was run: as §2

[17] = qHTS RealTime-Glo MT Cell Viability Assay in HEK293 cells - 8 hour (AID 1224887)
How it was run: as §3

[18] = A CellTox Green Cytotoxicity Assay to monitor cytotoxicity in HEK293 cells - 16 hour (AID 1224888); further: nearly all actives have a fitted effect of over 35% in size
How it was run: as §1

[19] = qHTS RealTime-Glo MT Cell Viability Assay in HepG2 cells - 0 hour (AID 1224889); further: nearly all actives have a fitted effect of over 50% in size
How it was run: as §5

[20] = A CellTox Green Cytotoxicity Assay to monitor cytotoxicity in HepG2 cells - 8 hour (AID 1224890); further: nearly all actives have a fitted effect of over 45% in size
How it was run: as §4
On the % scale 0 is the no-effect control and ±100 the full control effect.

COC(=O)C(Cl)C(=O)OC
inactive: Potency [1] | Potency [2] | Potency [3] | max response [4] -20.1% | Potency [5] | Potency [6] | Potency [7] | Potency [8] | Potency [9] | Potency [10] | Potency [11] | Potency [12] | Potency [13] | Potency [14] | Potency [15] | Potency [16] | Potency [17] | Potency [18] | Potency [19]

O=C(O)c1ccccc1C(=O)Nc1cccc2ccccc12
inactive: Potency [1] | Potency [2] | Potency [3] | max response [4] 18.5% | Potency [5] | Potency [6] | Potency [7] | Potency [8] | Potency [9] | Potency [10] | Potency [11] | Potency [12] | Potency [13] | Potency [14] | Potency [15] | Potency [18] | Potency [19] | Potency [20]

NNC(=O)c1cccnc1
inactive: Potency [1] | Potency [2] | Potency [3] | max response [4] 12.4% | Potency [5] | Potency [6] | Potency [7] | Potency [8] | Potency [9] | Potency [10] | Potency [11] | Potency [12] | Potency [13] | Potency [14] | Potency [16] | Potency [18] | Potency [19] | Potency [20]

O=C(CBr)c1ccccc1
inactive: Potency [1] | Potency [2] | Potency [3] | max response [4] 3.94% | Potency [5] | Potency [6] | Potency [7] | Potency [8] | Potency [9] | Potency [10] | Potency [11] | Potency [12] | Potency [13] | Potency [14] | Potency [15] | Potency [16] | Potency [17] | Potency [18] | Potency [19] | Potency [20]

C=CC(=O)OCC(C)C
inactive: Potency [1] | Potency [2] | Potency [3] | max response [4] 15.8% | Potency [5] | Potency [6] | Potency [7] | Potency [8] | Potency [9] | Potency [10] | Potency [11] | Potency [12] | Potency [13] | Potency [14] | Potency [16] | Potency [17] | Potency [18] | Potency [19] | Potency [20]

CN(N=O)c1ccc([N+](=O)[O-])cc1
inactive: Potency [1] | Potency [2] | Potency [3] | max response [4] -1.54% | Potency [5] | Potency [6] | Potency [7] | Potency [10] | Potency [11] | Potency [12] | Potency [14] | Potency [15] | Potency [16] | Potency [17] | Potency [18] | Potency [19] | Potency [20]
active: Potency [8] 43.6 µM | Potency [9] 43.6 µM | Potency [13] 43.6 µM

COC(=O)c1cncn1C(C)c1ccccc1 (centres undefined)
inactive: Potency [1] | Potency [2] | Potency [3] | max response [4] 1.22% | Potency [5] | Potency [6] | Potency [7] | Potency [8] | Potency [9] | Potency [10] | Potency [11] | Potency [12] | Potency [13] | Potency [14] | Potency [15] | Potency [16] | Potency [17] | Potency [18] | Potency [19] | Potency [20]
